This is a sample that favours compounds with a hit; in the whole collection about 2.3% have one here.
UBC13 inh: UBC13 polyubiquitin chain formation inhibitors, primary screen, biochemical, TR-FRET, uHTS; Ubiquitin-conjugating enzyme E2 N (Homo sapiens), P61088; inhibition, % at 20 µM; 0.47% of 330,000 active; in the data active = inhibition above about 45%, passing the limit was not always enough; inconclusive = no clear call, values can overlap the other calls
MEKK2wt PB1 HTS: modulators of MEK5 binding to wildtype MEKK2, primary screen, biochemical, multiplex bead flow cytometry, Alexa488-MEK5; Alexa488-MEK5 binding to MEKK2 WT; actives lie on both sides; binding response (% of control), % at 10 µM; Mitogen-activated protein kinase kinase kinase 2 (Homo sapiens), Q9Y2U5; 1.1% of 290,000 active; in the data active = binding response below about 67% or above about 130%; inconclusive = no clear call, values can overlap the other calls; inactive = in between
MEKK2 mut-MEK5: MEK5 binding signal on mutant MEKK2 PB1, primary screen, biochemical, multiplex bead flow cytometry, Alexa488-MEK5 | 0.35% of 290,000 active | percent response, % at 10 µM | Alexa488-MEK5 binding to MEKK2 mutant; in the data active = percent response above about 24%, passing the limit was not always enough
MEKK3 PB1 HTS: modulators of MEKK3-MEK5 PB1 binding, primary screen, biochemical, wildtype MEKK3, multiplex bead flow cytometry, Alexa488-MEK5; Mitogen-activated protein kinase kinase kinase 3 (Homo sapiens), Q99759; bead-based flow cytometry, Alexa488-MEK5 binding to MEKK3; actives lie on both sides; 0 = blocked by unlabeled MEK5, 100 = vehicle; binding response (% of control), % at 10 µM; 1.4% of 290,000 active; AID 1529, 2009;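 active = binding response more than 3 SD above or below the average of its plate-row segment, actives on both sides; inconclusive = wells at one plate position flagged as instrument error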;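 also: Alexa488 bead fluorescence after subtracting the streptavidin-only scavenger bead signal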
Target sequence (Q99759 whole entry, looked up): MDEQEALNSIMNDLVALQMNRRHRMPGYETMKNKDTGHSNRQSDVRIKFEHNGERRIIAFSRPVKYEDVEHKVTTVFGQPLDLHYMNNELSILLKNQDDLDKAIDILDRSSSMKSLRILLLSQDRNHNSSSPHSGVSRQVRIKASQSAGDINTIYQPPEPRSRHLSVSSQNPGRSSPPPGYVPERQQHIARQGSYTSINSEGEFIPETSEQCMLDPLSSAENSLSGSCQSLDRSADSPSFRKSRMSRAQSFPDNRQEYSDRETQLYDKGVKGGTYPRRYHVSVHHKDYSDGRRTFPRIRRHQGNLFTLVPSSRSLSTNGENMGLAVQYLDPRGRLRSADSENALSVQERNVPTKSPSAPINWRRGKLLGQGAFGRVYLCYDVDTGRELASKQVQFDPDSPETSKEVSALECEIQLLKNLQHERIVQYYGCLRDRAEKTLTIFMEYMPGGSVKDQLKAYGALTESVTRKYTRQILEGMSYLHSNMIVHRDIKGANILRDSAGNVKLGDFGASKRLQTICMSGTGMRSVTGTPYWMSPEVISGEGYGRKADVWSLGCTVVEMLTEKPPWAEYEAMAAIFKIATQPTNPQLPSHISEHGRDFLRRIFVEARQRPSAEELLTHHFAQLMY
MEKK2wt confirm: modulators of MEK5 binding to wildtype MEKK2, confirmation, biochemical, single concentration, multiplex bead flow cytometry | shares compounds with MEKK3 PB1 HTS | Alexa488-MEK5 binding to MEKK2 WT; actives lie on both sides | binding response (% of control), % at 10 µM | 2.4% of 5,900 active | AID 1892, 2009; in the data active = binding response below about 16% or above about 210%; inactive = in between
MEKK2mut confirm: mutant MEKK2 PB1-MEK5 binding signal retest – biochemical, single concentration, multiplex bead flow cytometry, confirmation; Alexa488-MEK5 binding to MEKK2 mutant; 2% of 5,900 active; percent response, % at 10 µM; shares compounds with MEKK3 PB1 HTS; in the data active = percent response mostly above about 71%, no sharp cut-off; inactive = mostly below about 38%;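 also: higher means compound restores mutant binding toward wildtype level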
MEKK3 confirm: MEKK3 wild-type PB1 binding to MEK5, inhibitors, confirmation, biochemical, bead multiplex flow cytometry, single concentration, wildtype; shares compounds with MEKK3 PB1 HTS; Alexa488-MEK5 binding to MEKK3; active compounds read low; binding response (% of control), % at 10 µM; 1.8% of 5,900 active; AID 1894, 2009;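 active = binding response below 72% of control, or above a set upper limit, though filed actives all read lower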;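 also: lower values mean stronger disruption of MEK5 binding to MEKK3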
Casp3 counter: CASP3 inhibitor validation, counterassay for project on UBE2N polyubiquitination blockers, biochemical, one dose; shares compounds with UBC13 inh; inhibition, % at 20 µM; 4% of 1,400 active; Recombinant caspase-3, Caspase-Glo 3/7 luminescence, 60 min;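 active = mean inhibition across replicates above about 26%, limit read from the data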
UBC13 confirm: UBC13 polyubiquitination inhibitors, single-point retest, confirmation, biochemical, TR-FRET, single concentration; 68% of 1,400 active; shares compounds with UBC13 inh; inhibition, % at 10 µM; in the data active = inhibition above about 45%; inconclusive = no clear call, values can overlap the other calls
Large screens that a line does not name were inactive (follow-up assays come after a bar, where shown); ! = not confirmed by another sample; [ ] = remark or other dose.

CCC(C)NC(=O)c1c(N)n(CC2CCCO2)c2nc3ccccc3nc12 (configuration not stated)	MEKK3 PB1 HTS 82[inhibitor] | MEKK2wt confirm inactive | MEKK2mut confirm inactive | MEKK3 confirm inactive
CN1[C@@H]2CC[C@H]1CC(OC1c3ccccc3CCc3ccccc31)C2 (some centres not stated)	UBC13 inh 58 (no result: MEKK2wt PB1 HTS, MEKK2 mut-MEK5, MEKK3 PB1 HTS) | Casp3 counter inactive | UBC13 confirm inactive
Clc1ccc(C(Cn2ccnc2)OCc2csc3c(Cl)cccc23)c(Cl)c1 (configuration not stated)	none (no result: MEKK2wt PB1 HTS, MEKK2 mut-MEK5, MEKK3 PB1 HTS)
O=c1c2ccccc2[nH]c(=S)n1-c1ccc(Br)cc1	none
CC(Cc1ccccc1Sc1ccccc1O)N(C)C (configuration not stated)	none
O=c1c2ccccc2[nH]c(=S)n1-c1cccnc1	none
Cn1c(N)c(C(=O)COC(=O)Cc2ccccc2)c(=O)n(C)c1=O	none (no result: MEKK2wt PB1 HTS, MEKK2 mut-MEK5, MEKK3 PB1 HTS)
NCCc1ccc(OCc2ccccc2)c(OCc2ccccc2)c1	UBC13 inh 60 (no result: MEKK2wt PB1 HTS, MEKK2 mut-MEK5, MEKK3 PB1 HTS) | Casp3 counter inactive | UBC13 confirm 59
O=C1CC(=O)N(c2cccc(F)c2)C(=O)N1	none
S=C=Nc1ccccn1	none
O=C(C(=O)N1CCOCC1)c1cn(CCCOc2ccccc2)c2ccccc12	none
Cc1ccc2c(c1)C1CN(C)CCC1N2C(=O)/C(C#N)=C/c1ccc2c(c1)OCO2 (configuration not stated)	UBC13 inh 46 | Casp3 counter inactive | UBC13 confirm 56
CN1CCN(c2ccc(N)c(N3CCN(C)CC3)c2)CC1	UBC13 inh 49 | Casp3 counter inactive | UBC13 confirm 78
Ic1ccccc1CN[C@@H]1C2CCN(CC2)[C@@H]1C(c1ccccc1)c1ccccc1	UBC13 inh 49 (no result: MEKK2wt PB1 HTS, MEKK2 mut-MEK5, MEKK3 PB1 HTS) | Casp3 counter inactive | UBC13 confirm inactive
CC(=O)N1N=C(c2c(O)n(C)c(=O)n(C)c2=O)CC1c1ccccc1 (configuration not stated)	UBC13 inh 51 | Casp3 counter inactive | UBC13 confirm inactive
Cc1c(C)c2ccc(OCC(=O)N3C[C@H]4C[C@@H](C3)c3cccc(=O)n3C4)c(C)c2oc1=O	none
COc1ccc(/C=C/C(=O)c2c(O)n(CCC3=CCCCC3)c(=O)[nH]c2=O)cc1OC	none
O=c1c2cc(Br)ccc2[nH]c(=S)n1-c1ccccc1	UBC13 inh 46 | Casp3 counter inactive | UBC13 confirm inconclusive
CC(C)CCNC(=O)c1c(N)n(CC2CCCO2)c2nc3ccccc3nc12 (configuration not stated)	none
Nc1c(Br)cc([N+](=O)[O-])cc1[N+](=O)[O-]	none (no result: MEKK2wt PB1 HTS, MEKK2 mut-MEK5, MEKK3 PB1 HTS)
Cc1ccc2c(c1)C1C[N+](C)(CC(=O)c3ccc(Cl)cc3Cl)CCC1N2C(=O)c1ccc(F)cc1 (configuration not stated)	UBC13 inh 47 (no result: MEKK2wt PB1 HTS, MEKK2 mut-MEK5, MEKK3 PB1 HTS) | Casp3 counter inactive | UBC13 confirm 49
Cn1nc(-c2ccc(OCC(=O)N3CCN(Cc4ccccc4)CC3)cc2)c2ccccc2c1=O	none
Cc1ccc2[nH]c(=S)n(-c3cccnc3)c(=O)c2c1	UBC13 inh 50 | Casp3 counter inactive | UBC13 confirm inconclusive
Cc1ccc2c(c1)C1CN(C)CCC1N2C(=O)c1cccs1 (configuration not stated)	none
CS(=O)(=O)Nc1ccc(Cc2noc(-c3ccc4[nH]cc(CCN)c4c3)n2)cc1	MEKK2wt PB1 HTS 156! | MEKK2wt confirm inactive | MEKK2mut confirm inactive | MEKK3 confirm inactive
O=c1[nH]c(=O)n(-c2cccc3ccccc23)c(O)c1/C=N/N1CCCCC1c1cccnc1 (configuration not stated)	MEKK3 PB1 HTS 134 | MEKK2wt confirm inactive | MEKK2mut confirm inactive | MEKK3 confirm inactive
Clc1ccc(CCC(Cn2ccnc2)Sc2c(Cl)cccc2Cl)cc1 (configuration not stated)	UBC13 inh 48 (no result: MEKK2wt PB1 HTS, MEKK2 mut-MEK5, MEKK3 PB1 HTS) | Casp3 counter inactive | UBC13 confirm inactive
O=C(C(=O)N1CCOCC1)c1cn(Cc2ccccc2)c2ccccc12	UBC13 inh 45 | Casp3 counter inactive | UBC13 confirm inactive
CCCCCC[N+](=O)[O-]	none (no result: MEKK2wt PB1 HTS, MEKK2 mut-MEK5, MEKK3 PB1 HTS)
Cc1cccc(N2CCc3c2nc2ccccc2c3N)c1	UBC13 inh 62! | Casp3 counter inactive | UBC13 confirm 47
O=c1[nH]c(=O)n(C2CCCCC2)c(O)c1/C=N/N1CCCCC1c1cccnc1 (configuration not stated)	none
COC(=O)C1=C(c2ccc(F)cc2OCc2ccccc2)C[C@@H]2CC[C@H]1N2C(=O)NC1CCN(Cc2ccccc2)CC1	UBC13 inh 51 (no result: MEKK2wt PB1 HTS, MEKK2 mut-MEK5, MEKK3 PB1 HTS) | Casp3 counter inactive | UBC13 confirm inactive
Cc1ccc(C2=NN(CCC(=O)N3CCC4(CC3)OCCO4)C(=O)CC2)cc1	none
ClCCN1CCN(c2ccnc3cc(Cl)ccc23)CC1	UBC13 inh 62, MEKK2wt PB1 HTS 154 | MEKK2wt confirm inactive | MEKK2mut confirm inactive | MEKK3 confirm inactive | Casp3 counter inactive | UBC13 confirm 90
O=C1NC(=O)C(=Cc2coc3ccccc3c2=O)C(=O)N1	MEKK2wt PB1 HTS 282, MEKK2 mut-MEK5 184 | MEKK2wt confirm inactive | MEKK2mut confirm inactive | MEKK3 confirm inactive
C=Cn1ccnc1P(=S)(c1ccc(Cl)cc1)c1nccn1C=C	none
S=C(NC1CCCCC1)N1CCC(c2cnc[nH]2)CC1	none
CCCCCCCCCCCCCCCC[N+](C)(C)C	UBC13 inh 90 (no result: MEKK2wt PB1 HTS, MEKK2 mut-MEK5, MEKK3 PB1 HTS) | Casp3 counter inactive | UBC13 confirm 84
CN1c2ccc([N+](=O)[O-])cc2CC2(C(=O)NC(=O)NC2=O)C1c1ccccc1 (configuration not stated)	MEKK3 PB1 HTS 134 | MEKK2wt confirm inactive | MEKK2mut confirm inactive | MEKK3 confirm inactive
COc1ccc(O)c2c(=O)c3c(OC)cc4c(c3oc12)C1C=COC1O4 (configuration not stated)	none (no result: UBC13 inh) | Casp3 counter inactive
O=C1NC(=O)C(=Cc2csc3ccccc23)C(=O)N1	none
